The full list was thinned out, with the strongest signals kept by preference.
How the values were obtained:
Experiment in all cases: glycan array binding signal (z-score within array); higher = stronger binding
Details in all cases: glycan notation: IUPAC condensed, linker removed
[1] = target: Fuc(a1-2)Gal(b1-3)GalNAc(a1-3)[Fuc(a1-2)]Gal(b1-4)GlcNAc
Summary of the method: (§1)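 Glycan array binding is given as a within-array Z-score, which can be read as non-binding when negative. The arrays, 3228 of them, came from the Consortium for Functional Glycomics database and were retained only where the protein sequence was available. Z-scores were averaged across arrays of the same protein sequence at different concentrations or buffers and across linkers.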

[2] = target: Fuc(a1-2)Gal(b1-3)GlcNAc(b1-3)Gal(b1-4)Glc
Summary of the method: as §1

[3] = target: Fuc(a1-2)Gal(b1-3)[Fuc(a1-4)]GlcNAc(b1-3)[Gal(b1-4)GlcNAc(b1-6)]Gal(b1-4)Glc
Summary of the method: as §1

[4] = target: Fuc(a1-2)[Gal(a1-3)]Gal(b1-3)GlcNAc(b1-2)Man(a1-3)[Fuc(a1-2)[Gal(a1-3)]Gal(b1-3)GlcNAc(b1-2)Man(a1-6)]Man(b1-4)GlcNAc(b1-4)GlcNAc
Summary of the method: as §1

[5] = target: Fuc(a1-2)[Gal(a1-3)]Gal(b1-3)GlcNAc(b1-2)Man(a1-3)[Fuc(a1-2)[Gal(a1-3)]Gal(b1-3)GlcNAc(b1-2)Man(a1-6)]Man(b1-4)GlcNAc(b1-4)[Fuc(a1-6)]GlcNAc
Summary of the method: as §1

[6] = target: Fuc(a1-2)[Gal(a1-3)]Gal(b1-3)GlcNAc(b1-3)GalNAc
Summary of the method: as §1

[7] = target: Fuc(a1-2)[Gal(a1-3)]Gal(b1-4)GlcNAc(b1-2)Man
Summary of the method: as §1

[8] = target: Fuc(a1-2)[Gal(a1-3)]Gal(b1-4)GlcNAc(b1-2)Man(a1-3)[Fuc(a1-2)[Gal(a1-3)]Gal(b1-4)GlcNAc(b1-2)Man(a1-6)]Man(b1-4)GlcNAc(b1-4)GlcNAc
Summary of the method: as §1

[9] = target: Fuc(a1-2)[Gal(a1-4)]Gal(b1-4)GlcNAc
Summary of the method: as §1

[10] = target: Fuc(a1-2)[GalNAc(a1-3)]Gal(b1-3)GlcNAc(b1-2)Man(a1-3)[Fuc(a1-2)[GalNAc(a1-3)]Gal(b1-3)GlcNAc(b1-2)Man(a1-6)]Man(b1-4)GlcNAc(b1-4)GlcNAc
Summary of the method: as §1

[11] = target: Fuc(a1-2)[GalNAc(a1-3)]Gal(b1-3)GlcNAc(b1-3)GalNAc
Summary of the method: as §1

[12] = target: Fuc(a1-2)[GalNAc(a1-3)]Gal(b1-4)GlcNAc(b1-2)Man(a1-3)[Fuc(a1-2)[GalNAc(a1-3)]Gal(b1-4)GlcNAc(b1-2)Man(a1-6)]Man(b1-4)GlcNAc(b1-4)[Fuc(a1-6)]GlcNAc
Summary of the method: as §1

[13] = target: Fuc(a1-2)[GalNAc(a1-3)]Gal(b1-4)GlcNAc(b1-3)GalNAc
Summary of the method: as §1

[14] = target: Fuc(a1-2)[GalNAc(b1-3)]Gal
Summary of the method: as §1

[15] = target: Fuc(a1-3)[Gal(b1-4)]GlcNAc(b1-4)Gal(b1-4)[Fuc(a1-3)]GlcNAc(b1-4)Gal(b1-4)[Fuc(a1-3)]GlcNAc
Summary of the method: as §1

[16] = target: Fuc(a1-3)[GalNAc(b1-4)]GlcNAc
Summary of the method: as §1

[17] = target: Gal(a1-3)Gal(b1-3)[Fuc(a1-4)]GlcNAc(b1-2)Man(a1-3)[Gal(a1-3)Gal(b1-3)[Fuc(a1-4)]GlcNAc(b1-2)Man(a1-6)]Man(b1-4)GlcNAc(b1-4)GlcNAc
Summary of the method: as §1

Gal(a1-3)Gal(b1-4)GlcNAc = target: Gal(a1-3)Gal(b1-4)GlcNAc
Summary of the method: as §1

[18] = target: Gal(a1-3)Gal(b1-4)GlcNAc(b1-6)GalNAc
Summary of the method: as §1

[19] = target: Gal(b1-3)GlcNAc(b1-3)Gal(b1-4)GlcNAc(b1-2)Man(a1-3)[Gal(b1-3)GlcNAc(b1-3)Gal(b1-4)GlcNAc(b1-2)Man(a1-6)]Man(b1-4)GlcNAc(b1-4)GlcNAc
Summary of the method: as §1

[20] = target: Gal(b1-3)[Fuc(a1-4)]GlcNAc(b1-3)Gal(b1-3)[Fuc(a1-4)]GlcNAc
Summary of the method: as §1

[21] = target: Gal(b1-3)[Fuc(a1-4)]GlcNAc(b1-3)Gal(b1-4)GlcNAc
Summary of the method: as §1

Gal(b1-4)Glc = target: Gal(b1-4)Glc
Summary of the method: as §1

[22] = target: Gal(b1-4)GlcNAc(b1-3)Gal(b1-4)GlcNAc(b1-3)Gal(b1-4)GlcNAc
Summary of the method: as §1

[23] = target: Gal(b1-4)GlcNAc(b1-3)Gal(b1-4)GlcNAc(b1-3)Gal(b1-4)GlcNAc(b1-3)Gal(b1-4)GlcNAc(b1-3)Gal(b1-4)GlcNAc(b1-2)Man(a1-3)[Gal(b1-4)GlcNAc(b1-3)Gal(b1-4)GlcNAc(b1-3)Gal(b1-4)GlcNAc(b1-3)Gal(b1-4)GlcNAc(b1-3)Gal(b1-4)GlcNAc(b1-2)Man(a1-6)]Man(b1-4)GlcNAc(b1-4)[Fuc(a1-6)]GlcNAc
Summary of the method: as §1

[24] = target: Gal(b1-4)GlcNAc(b1-3)Gal(b1-4)GlcNAc(b1-3)GalNAc
Summary of the method: as §1

[25] = target: Gal(b1-4)GlcNAc(b1-3)Gal(b1-4)GlcNAc(b1-3)[Gal(b1-4)GlcNAc(b1-3)Gal(b1-4)GlcNAc(b1-6)]GalNAc
Summary of the method: as §1

Gal3S(b1-4)GlcNAc6S = target: Gal3S(b1-4)GlcNAc6S
Summary of the method: as §1

KISKRILTGKK [NK11 (Sus scrofa)]
glycan array binding signal (z-score) [1]: -0.539 | glycan array binding signal (z-score) [2]: 0.203 | glycan array binding signal (z-score) [3]: -0.767 | glycan array binding signal (z-score) [4]: -0.23 | glycan array binding signal (z-score) [5]: -0.614 | glycan array binding signal (z-score) [6]: 0.052 | glycan array binding signal (z-score) [7]: -0.085 | glycan array binding signal (z-score) [8]: 0.702 | glycan array binding signal (z-score) [9]: 0.014 | glycan array binding signal (z-score) [10]: -0.032 | glycan array binding signal (z-score) [11]: 0.052 | glycan array binding signal (z-score) [12]: 0.421 | glycan array binding signal (z-score) [13]: -1.25 | glycan array binding signal (z-score) [14]: -0.608 | glycan array binding signal (z-score) [15]: -0.886 | glycan array binding signal (z-score) [16]: -0.401 | glycan array binding signal (z-score) [17]: -0.06 | glycan array binding signal (z-score) (Gal(a1-3)Gal(b1-4)GlcNAc): -0.302 | glycan array binding signal (z-score) [18]: -0.147 | glycan array binding signal (z-score) [19]: -0.818 | glycan array binding signal (z-score) [20]: -0.425 | glycan array binding signal (z-score) [21]: 3.41 | glycan array binding signal (z-score) (Gal(b1-4)Glc): -0.144 | glycan array binding signal (z-score) [22]: -0.612 | glycan array binding signal (z-score) [23]: -0.483 | glycan array binding signal (z-score) [24]: 2.91 | glycan array binding signal (z-score) [25]: 3.55 | glycan array binding signal (z-score) (Gal3S(b1-4)GlcNAc6S): 3.4

Reference: the supplement of paper PMC8728848
